HTR5A ag ctr: HTR5A agonism, opioid heterodimer counter-screen; HTR5A agonist assay, luminescence, cell-based; activation, % at 9.3 µM; hit rate 0.61% among 340,000; in the data active = activation mostly above about 9.5%, no sharp cut-off; inactive = mostly below about 7.6%;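 also: 0% = cells with vehicle only and 100% = reference agonist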
OPRM1-OPRD1 inv: mu-delta opioid heterodimer inverse agonism. P35372+P41143. cell-based MOR-DOR heterodimer luminescence. inhibition, % at 9.3 µM. hit rate 0.21% among 340,000; in the data active = inhibition above about 22%, passing the limit was not always enough;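 also: 0% = cells with DMSO and 100% = wells without cells with DMSO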
Target sequence (P35372 whole entry, looked up): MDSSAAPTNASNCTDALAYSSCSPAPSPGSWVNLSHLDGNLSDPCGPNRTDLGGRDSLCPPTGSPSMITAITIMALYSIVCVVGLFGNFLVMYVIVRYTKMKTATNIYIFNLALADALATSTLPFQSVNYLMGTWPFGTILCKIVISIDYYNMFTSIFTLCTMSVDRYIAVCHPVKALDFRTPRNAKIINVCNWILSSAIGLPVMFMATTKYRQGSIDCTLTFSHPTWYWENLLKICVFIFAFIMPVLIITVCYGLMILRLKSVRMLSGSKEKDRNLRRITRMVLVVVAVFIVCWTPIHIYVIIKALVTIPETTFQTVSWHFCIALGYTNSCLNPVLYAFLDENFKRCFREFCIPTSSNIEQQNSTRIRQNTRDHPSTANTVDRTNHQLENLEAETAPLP
Target sequence (P41143 whole entry, looked up): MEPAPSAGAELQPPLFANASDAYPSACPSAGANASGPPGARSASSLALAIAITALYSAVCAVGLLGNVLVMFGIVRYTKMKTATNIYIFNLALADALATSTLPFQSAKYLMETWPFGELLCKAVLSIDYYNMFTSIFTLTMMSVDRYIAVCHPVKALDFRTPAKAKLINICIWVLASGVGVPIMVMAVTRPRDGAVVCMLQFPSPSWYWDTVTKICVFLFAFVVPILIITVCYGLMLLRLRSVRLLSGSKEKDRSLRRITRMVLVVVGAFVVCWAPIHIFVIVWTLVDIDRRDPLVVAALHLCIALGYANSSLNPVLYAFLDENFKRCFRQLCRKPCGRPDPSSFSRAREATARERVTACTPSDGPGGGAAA
HTR5A inv ag: counter-screen for OPRM1-OPRD1 inverse agonists: human HTR5A inverse agonism. hit rate 0.083% among 340,000. HTR5A cell line, luminescence. inhibition, % at 9.3 µM; in the data active = inhibition mostly above about 23%, no sharp cut-off; inactive = mostly below about 18%;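 also: 0% = cells with DMSO and 100% = no-cell wells with DMSO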
OPRM1-OPRD1 ag: OPRM1-OPRD1 heterodimerization agonism; P35372+P41143; cells, luminescence; activation, % at 9.3 µM; hit rate 0.3% among 340,000; in the data active = activation above about 18%;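 also: 0% = vehicle-treated cells and 100% = reference agonist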
m5-HT2A agonist: agonists of mouse serotonin 5-HT2A receptor (HTR2A); hit rate 0.66% among 360,000; activation, % at 7.6 µM; CHO-K1 mHTR2A beta-arrestin complementation, luminescence; percent of 30 µM serotonin response; P35363;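 active = activation above a run cutoff, the mean activation of all tested compounds plus 3 SD, cut at about 14% in these data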;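 also: 0% = plate median of compound wells and 100% = 30 µM serotonin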
MOR ag counter: counter-screen for mouse HTR2A agonists: human mu opioid receptor agonists; shares compounds with m5-HT2A agonist; U2OS OPRM1 beta-arrestin PathHunter, luminescence; DMSO 0%, DAMGO 9.3 µM 100%; activation, % at 9.3 µM; hit rate 5.3% among 2,300;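 active = mean activation above the mean of DMSO-only wells plus 3 SD, cut at about 0.5% in these data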
m5-HT2A ag conf: mouse HTR2A agonism confirmed | shares compounds with m5-HT2A agonist | CHO-K1 PathHunter beta-arrestin recruitment, luminescence; DMSO 0%, 30 µM serotonin 100% | activation, % at 7.6 µM | hit rate 19% among 2,300 | AID 624381;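 active = mean activation across triplicates above the hit threshold derived in the original primary screen, cut at about 15% in these data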
* = called active by the depositor; . = not tested or not shown. Only some compounds are listed: those with a hit (about 1.6% of all), similar ones and a draw of the others.

SMILES | HTR5A ag ctr | OPRM1-OPRD1 inv | HTR5A inv ag | OPRM1-OPRD1 ag | m5-HT2A agonist | MOR ag counter | m5-HT2A ag conf
COC(=O)CCCC1=CC2=CC(=O)C(C)(OC(=O)c3cccs3)C(=O)C2=CN1c1ccccc1 (stereo not drawn) | 3 | -16 | 7 | 3 | 2 | . | .
CCOC(=O)c1cccnc1SCC(=O)Nc1ccc(C)cc1 | 0 | 0 | -1 | 0 | 16* | -1 | -4
CC(C)N1C(=O)c2ccccc2NC(=O)C1C(=O)NCc1ccccc1 (stereo not drawn) | . | . | . | . | 8 | . | .
Cc1[nH]c2ccccc2c1C(c1ccccn1)N1CCC(C(N)=O)CC1 (stereo not drawn) | 4 | -10 | -11 | 2 | 17* | 0 | -5
COc1ccc(CNC(=O)[C@]2(C)CCC[C@@]3(C)C4CC[C@@]5(C)C[C@]4(CCC32)CC5=O)cc1 (stereo partly drawn) | 1 | 0 | -4 | 0 | -1 | . | .
C#CCN(C[C@@H]1[C@@H](OC(=O)NCC2CCCCC2)[C@@H](OC(=O)NCC2CCCCC2)Cn2c(=O)ccc(=O)n21)S(=O)(=O)c1ccc(C)cc1 | . | . | . | . | 27* | 0 | 35*
O=C(COc1ccc(Cl)cc1)NCCS(=O)(=O)N1CCN(c2ccccc2F)CC1 | 1 | -4 | -1 | 1 | 16* | 0 | 2
COc1cc(OC)c2c(-c3ccccc3)cc(=O)oc2c1C(CCN1CCN(c2ccccc2)CC1)c1ccc(N(C)C)cc1 (stereo not drawn) | -10 | 7 | 26 | -1 | 17* | -1 | 22*
CC(=O)C1=CCC(c2ccccc2)N(S(=O)(=O)c2ccccc2C)C1 (stereo not drawn) | . | . | . | . | 10 | . | .
Cc1cccc(C)c1NC(=O)c1cc(S(=O)(=O)N2CCc3ccccc32)cn1C | 6 | 9 | -20 | -2 | 21* | 0 | -3
COCCOC(=O)N1CCCCC1c1cc(C(=O)NCc2ccc(Cl)c(Cl)c2)no1 (stereo not drawn) | . | . | . | . | -1 | . | .
Brc1cccc(CN2CCN(c3ncccn3)CC2)c1 | 10 | 3 | -7 | -1 | 33* | 0 | 84*
O=C(Nc1ccccc1)c1cc(C2CCCCN2S(=O)(=O)Cc2cccc(C(F)(F)F)c2)on1 (stereo not drawn) | . | . | . | . | 1 | . | .
O=C1NC[C@@H](CCCCN2C[C@H](Cc3ccccc3)N(Cc3ccccc3)C(=O)C2=O)N(Cc2ccccc2)C1=O | . | . | . | . | 0 | . | .
COc1ccc(OC)c(NC(=O)CSc2nc3[nH]c(=O)cc(O)c3s2)c1 | 6 | 10 | -16 | -3 | -2 | . | .
COc1ccc(Nc2c(CCc3ccccc3)nc3nc(C)cc(C)n23)cc1 | . | . | . | . | 7 | . | .
CN(Cc1ccccc1)C(=O)c1ccc(Cc2cn(C)c3ccccc23)nc1 | . | . | . | . | -8 | . | .
Cc1cc(/C=C(\C#N)C(=O)NC2CCCCCC2)c(C)n1C | -3 | -10 | -36 | 2 | 18* | 0 | 3
O=C1C=C(c2ccc(F)cc2OCc2ccccc2)C[C@@H](c2ccc(F)cc2)C1 | -3 | 12 | -23 | -3 | 16* | -1 | -9
Cc1ccc(Nc2nc(N)nc(CCl)n2)cc1 | . | . | . | . | 1 | . | .
CC1CCCC(C)N1C(=O)COC(=O)CSc1ccc(C(N)=O)cc1[N+](=O)[O-] (stereo not drawn) | 5 | 4 | 7 | -1 | 16* | -1 | -3
COc1ccc(N2CC(C(=O)Nc3ccc(S(=O)(=O)N4CCCC4)cc3)CC2=O)cc1 (stereo not drawn) | 6 | 1 | -6 | 0 | 15* | -1 | -5
CC(=O)Nc1ccc(CN2CCN(CC(C)C)C(CCO)C2)cc1 (stereo not drawn) | -1 | -7 | 3 | 2 | 14* | -1 | -4
CC(=O)C1=C(O)C(=O)OC1c1ccc(Cl)cc1 (stereo not drawn) | 7 | -3 | -8 | 1 | 16* | 0 | 0
c1csc(-c2nnc(NC3CCCCC3)c3ccccc23)c1 | 2 | 10 | 12 | -2 | 23* | -1 | 9
SMILES | HTR5A ag ctr | OPRM1-OPRD1 inv | HTR5A inv ag | OPRM1-OPRD1 ag | m5-HT2A agonist | MOR ag counter | m5-HT2A ag conf
Cc1noc(C)c1S(=O)(=O)N1CCC(C(=O)N2CCC(N3CCCCC3)CC2)CC1 | 13 | -2 | -40 | 0 | 34* | 0 | -4
CC(C)(C)c1ccc2cc(F)cc(F)c2n1 | . | . | . | . | 0 | . | .
O=C(Cn1cnc2ccccc2c1=O)N1CCN(Cc2ccc3c(c2)OCO3)CC1 | 6 | 2 | -18 | 0 | 15* | -1 | 47*
C=C(C)c1cccc(C(C)(C)NC(=O)Nc2ccc(Cl)cn2)c1 | 4 | -53 | -10 | 9 | 30* | 0 | 18*
CCCCN1C(=O)C(CC(=O)NC2CCCC2)CC(C(=O)N2CCCCCC2)=C1C (stereo not drawn) | . | . | . | . | 6 | . | .
C=CCOC(=O)Nc1nc(CCNC(=O)OCc2ccccc2)c(C(=O)O)s1 | . | . | . | . | 0 | . | .
Cc1ccccc1NC(=O)c1cn(-c2ccccc2)nc1-c1ccccc1 | -3 | -38 | 10 | 5 | 11 | . | .
COc1cc(S(=O)(=O)N2CCN(C(=O)c3cccs3)CC2)ccc1NC(C)=O | . | . | . | . | -3 | . | .
O=C1CC(c2ccccc2)=NN1c1ccccc1 | 3 | 9 | -12 | -2 | 15* | -1 | -2
COc1cc2c3nnc(-c4ccccc4)c-3cn(Cc3ccc(F)cc3)c2cc1OC | -1 | 10 | -8 | -2 | 32* | 0 | 21*
Cc1cccc(NC(=O)C2Cc3ccccc3O/C2=N\O)c1 (stereo not drawn) | -3 | 13 | 12 | -3 | 16* | -1 | -3
O=c1c2ccccc2nc2n1CCc1ccc(Br)cc1-2 | . | . | . | . | 1 | . | .
CC(=O)Nc1cccc(-c2nc3ccccc3n2C(C)C(=O)NC(C)(C)C)c1 (stereo not drawn) | . | . | . | . | -3 | . | .
CC(NC(=O)c1cc2ccccc2o1)C(=O)O (stereo not drawn) | 6 | 11 | 1 | -2 | 3 | . | .
Cn1c(SCC(=O)c2ccccc2)nnc1-c1cccnc1 | -4 | 12 | 20 | -2 | -2 | . | .
COc1ccc(OC)c(NC(=O)CSc2nc3[nH]c(=O)[nH]c(=O)c3s2)c1 | 0 | 7 | 0 | -1 | 18* | -1 | 1
CCOc1ccc(CCNC(=O)c2cc(=O)[nH]c3ccc(S(=O)(=O)N(CC)CC)cc23)cc1OCC | 3 | -2 | -3 | 0 | 17* | 0 | 0
O=C(CN1C(=O)NC(Cc2ccccc2)C1=O)Nc1ccccc1OC(F)F (stereo not drawn) | 3 | 2 | -7 | 0 | 18* | 0 | 0
Cc1ccc(CN2CC(N3CCN(Cc4cccc(C)c4)CC3)CS2(=O)=O)cc1 (stereo not drawn) | . | . | . | . | 31* | 0 | 11

Source: PubChem BioAssay (The Scripps Research Institute Molecular Screening Center)
